# Screening results as filed in PubChem.
# In the library only some 2.8% were active in any assay of this set; here they are far more common.
# PI5P4Ka inh: qHTS for Inhibitors of phosphatidylinositol 5-phosphate 4-kinase (PI5P4K). Phosphatidylinositol 5-phosphate 4-kinase type-2 alpha (Homo sapiens), P48426. PI5P4Kalpha enzyme, ADP-Glo luminescence, 60 min; stronger effect = lower value. max response, %. hit rate 1.2% among 330,000; active means max response of -50% or lower; inconclusive means between -30% and -50%; inactive means -30% or higher; further: value at the top dose of about 77 µM; on the % scale 0 is the no-effect control and ±100 the full control effect
#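 Controls without substrate or without enzyme flank wells where PI5P4Kalpha converts substrate using 5 microM ATP (final). Incubation lasts 60 minutes at room temperature; ADP formed is read by ADP-Glo luminescence.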
# Pol eta inh: qHTS for Inhibitors of Polymerase Eta; hit rate 1.2% among 390,000; DNA polymerase eta (Homo sapiens), Q9Y253; Potency, µM (titrated, usually from 114 µM), for inactives: at the top dose activity change, negative = inhibition, usual class: inhibitors; recombinant Pol eta, fluorescent DNA replication assay; further: potency means the concentration at half of the fitted maximal effect; on the % scale 0 is the no-effect control and ±100 the full control effect
#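 Pol eta (10 nM) was preincubated with compounds for 15 min at room temperature, after which fluorescent replication substrate (50 nM final) was added to start the reaction. Fluorescence was read kinetically at 0 and 10 min.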
# PI4K2A inh: qHTS for small molecular inhibitors of PI4K2A; AID 1346378, 2018; hit rate 0.13% among 420,000; activity change, negative = inhibition, % at 76.9 µM; Phosphatidylinositol 4-kinase type 2-alpha (Homo sapiens), Q9BTU6; purified PI4K2A, ADP-Glo luminescence, 1 h; stronger effect = lower value; in the data active means activity change below about -50%; inconclusive means mostly about -30% to -49%;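 further: -100% = wells without enzyme as full effect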
#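 PI4K2A activity was measured by ADP-Glo luminescence: enzyme (4 ug/mL stock) and phosphatidylinositol (1.2 mM stock) in Tris pH 7.5/MgCl2/EGTA/Triton X-100 buffer were reacted with ATP (300 microM stock) for one hour at ambient temperature.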
# POLI inh: qHTS for Inhibitors of Polymerase Iota; DNA polymerase iota (Homo sapiens), Q9UNA4; Pol iota fluorescent replication assay, 10 min; Potency, µM (top dose mostly 115 µM), for inactives: top-dose activity, negative = inhibition, actives largely listed as inhibitors; hit rate 1% among 390,000; AID 588590, 2011; further: potency means the concentration at half of the fitted maximal effect
# Target sequence (Q9UNA4 whole entry, looked up): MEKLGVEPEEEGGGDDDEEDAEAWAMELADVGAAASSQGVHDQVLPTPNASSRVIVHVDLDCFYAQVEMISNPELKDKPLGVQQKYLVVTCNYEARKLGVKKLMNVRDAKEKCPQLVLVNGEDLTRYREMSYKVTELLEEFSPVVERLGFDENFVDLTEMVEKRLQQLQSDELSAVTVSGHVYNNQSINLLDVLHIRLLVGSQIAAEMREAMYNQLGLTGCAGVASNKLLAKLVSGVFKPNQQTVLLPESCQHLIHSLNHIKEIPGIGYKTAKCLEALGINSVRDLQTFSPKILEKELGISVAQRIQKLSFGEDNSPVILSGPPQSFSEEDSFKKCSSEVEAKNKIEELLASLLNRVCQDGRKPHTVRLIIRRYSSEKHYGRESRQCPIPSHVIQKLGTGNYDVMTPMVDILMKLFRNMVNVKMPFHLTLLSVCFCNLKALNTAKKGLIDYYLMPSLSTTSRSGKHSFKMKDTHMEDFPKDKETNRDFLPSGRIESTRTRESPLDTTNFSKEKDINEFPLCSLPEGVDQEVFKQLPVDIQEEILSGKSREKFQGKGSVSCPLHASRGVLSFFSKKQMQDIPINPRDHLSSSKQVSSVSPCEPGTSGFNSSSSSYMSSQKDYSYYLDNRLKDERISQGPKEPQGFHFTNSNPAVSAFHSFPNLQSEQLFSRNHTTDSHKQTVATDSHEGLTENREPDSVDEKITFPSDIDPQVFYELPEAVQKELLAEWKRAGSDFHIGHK
#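 Pol iota at 10 nM preincubated 15 min with compounds at room temperature; reaction started with fluorescent substrate, 50 nM final. Fluorescence read kinetically at 0 and 10 min; buffer-only wells as negative control.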
# POLB inh: qHTS Assay for Inhibitors of DNA Polymerase Beta | P06746 | AID 485314, 2010 | Potency, µM (series often up to 114 µM), without a hit: top-dose activity change, negative = inhibition, most hits filed as inhibitors | hit rate 1.3% among 340,000 | Pol beta primer extension/strand displacement, fluorescence kinetic; further: potency means the concentration at half of the fitted maximal effect; on the % scale 0 is the no-effect control and ±100 the full control effect
#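 Reaction started by 50 nM substrate onto compound-treated Pol beta (10 nM, 15 min preincubation, room temperature); plates read at 0 min and 10 min. Normalized concentration-effect data fitted by four-parameter Hill equation.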
# Pol kappa inh: qHTS for Inhibitors of Polymerase Kappa | Potency, µM (top dose mostly 107 µM), without a hit: at the highest dose activity, negative = inhibition, usual class: inhibitors | DNA polymerase kappa (Homo sapiens), Q9UBT6 | hit rate 0.53% among 400,000 | purified Pol kappa, fluorescent DNA synthesis assay, 10 min; further: potency means the concentration at half of the fitted maximal effect; on the % scale 0 is the no-effect control and ±100 the full control effect
#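 Fluorescent qHTS in 1536-well format: enzyme (10 nM) and compound sat 15 min at room temperature before 50 nM substrate (final) was added. Signal taken at 0 and 10 min; no-enzyme buffer wells were negative controls.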
# Active calls of the source: *; ? = inconclusive; . = no result shown; [ ] = dose if it differs, or a comment. Unless noted, the call rests on the fitted dose curve; in most records, active means well fitted inhibition curve with a large enough effect; inconclusive means small, poorly fitted or top-dose-only effect, or another doubt; inactive means no such curve, though single readings can be large or run the other way.
SMILES,PI5P4Ka inh,Pol eta inh,PI4K2A inh,POLI inh,POLB inh,Pol kappa inh
N#Cc1cc(Sc2ccccn2)c([N+](=O)[O-])cc1C#N,-86*,-11%,-6,1%,-20%,4%
C[C@@H](/C=C/c1ccc2ccccc2c1)C1COC(=O)C[C@H]1O (stereo partly drawn),.,.,.,-22%,.,-11%
COC(=O)CCC1NC(=O)C(Cc2c[nH]c3ccccc23)NC(=O)C2CC(=O)OC(C)C(NC(=O)C(C)NC(=O)C3CCCN3C(=O)C3CCCN3C(=O)C(C)NC(C)=O)C(=O)NC(CC(C)C)C(=O)NC(CCCCNC(=O)CCC(C(=O)NC(Cc3ccc(O)cc3)C(=O)O)NC1=O)C(=O)NC(Cc1c[nH]c3ccccc13)C(=O)N1CCCC1C(=O)NC(CO)C(=O)N2 (stereo not drawn),.,.,-5,.,.,.
Cc1ccc2ccc3cc(C(=O)Nc4ccc(C)c(F)c4)nc3c2[nH]1,.,-11%,-7,89µM*,?,-15%
CN(C)c1ccc(C=c2c3ccccc3n3c2cc(-c2ccc(Cl)cc2)[n+]3C)cc1,-57*,?,-22,?,.,-11%
CCOC(=O)CNS(=O)(=O)c1cc(-c2nn(C)c(=O)c3ccccc23)ccc1C,?,?,-6,25µM*,35µM*,?
Cc1cc(O)c(C(=O)/C=C/c2ccccc2Br)c(=O)o1,-70*,-26%,0,?,-8%,-38%
CN(Cc1ccco1)c1ccnc(-c2cccc(NS(C)(=O)=O)c2)n1,.,.,.,.,.,-10%[60.1 µM]
CC(C)NC(=O)c1ccc(NC(=O)N2CCCCc3ccccc32)cc1,.,-4%,-1,0%,32%,0%
CCCCCC[N+](C)(C)CCSSCC[N+](C)(C)CCCCCC,-3,3%,-13,-3%,-2%,18%
CN(C)c1ncc2nc(-c3ccccc3)c(=O)n(CCc3ccccc3)c2n1,.,.,.,.,.,-2%[60.1 µM]
COc1cccc(Nc2n[nH]c(=S)s2)c1,-82*,-17%,2,-2%,17%,-8%
CC1(C)CC[C@]2(C(=O)O[C@@H]3OC(CO)[C@@H](O)[C@H](O)[C@H]3O)CC[C@]3(C)C(=CCC4[C@@]5(C)CC[C@H](O[C@@H]6OC(C(=O)O)[C@@H](O)[C@H](O)[C@H]6O)C(C)(C)C5CC[C@]43C)[C@@H]2C1 (stereo partly drawn),-21,?,-3,-25%,.,-28%
CCOCc1cc(CN2CCN(c3cccc(Cl)c3)CC2)c(O)c2ncccc12,.,-10%,3,3%,1%,-3%
CCN(CC)C(=O)CC(c1ccc(OC)cc1)c1c(OC)cc(OC)c2ccc(=O)oc12 (stereo not drawn),-2,?,1,79µM*,?,?
COc1cccc(NC(=O)Cn2nnc(C(=O)NCCc3ccccc3)c2N)c1,-3,8%,-2,32µM*,?,-34%
COC(=O)c1ccccc1NC(=O)c1cc2ncc(Br)cn2n1,?,7.1µM*,-3,?,45µM*,-20%
CCN1CCCC1CNC(=O)c1cc2c(-c3cccc(OC)c3)nn(C)c2s1 (stereo not drawn),0,18%,-2,-5%,-9%,9%
CCOC(=O)c1c(N2C(=O)Nc3cc(Cl)c(Cl)cc3N2O)sc2c1CCCCC2,?,?,-8,-10%,50µM*,-26%
COc1ccc(C2C(C#N)=C(N)SC(N)=C2C#N)cc1OC,-60*,-12%,-4,25%,-4%,-23%
O=C(Nc1ccc(S(=O)(=O)Nc2nccs2)cc1)c1ccc(N2C(=O)c3ccccc3C2=O)cc1,-12,?,-21,71µM*,22µM*,?
O=C(Cn1cc(SCc2ccc(F)cc2)c2ccccc21)N1CCCC1,.,-14%,1,-5%,-18%,-16%
Cc1cc(C)cc(Nc2cc(=O)n(C3CCCCC3)c(=O)[nH]2)c1,-3,?,-14,-3%,45µM*,-13%
COc1cc(NCCCC(C)N)c2ncccc2c1 (stereo not drawn),-3,?,-51*,-101%,32µM*,-5%
CC(C)(C)c1ccc(/C=C2\Oc3cc(O)ccc3C2=O)cc1,18,-3%,7,-3%,0%,-16%
SMILES,PI5P4Ka inh,Pol eta inh,PI4K2A inh,POLI inh,POLB inh,Pol kappa inh
COc1ccc(C2CC(c3ccccc3)Oc3cc4c(cc32)OCO4)cc1 (stereo not drawn),.,.,.,?,.,-2%
O=C(CSc1ccccn1)Nc1ccc2ccccc2c1,.,.,.,.,-14%,.
Oc1ccc(Br)cc1C1C=C(c2ccc3c(c2)OCO3)NC(c2ccc(Br)cc2)N1 (stereo not drawn),.,.,.,?,.,-6%
CN(C)/C=N/c1c(C#N)cnn1-c1ccc(F)c(Cl)c1,.,.,.,.,.,6%[60.1 µM]
CN(C)c1ccc(/C=C2\C=Cc3ccccc32)c(Cl)c1,.,.,.,-2%,.,-9%
CCOc1ccc(C(=O)c2ccc(OC)c(O)c2O)cc1,.,.,.,.,.,13µM*
CN(c1ccccc1)S(=O)(=O)c1nnc(NC(=O)COc2ccccc2)s1,-30,?,-9,79µM*,?,-15%
Cc1c2ccccc2cc[n+]1CCCS(=O)(=O)[O-],0,-15%,-6,64%,-1%,6%
Cc1sc(NC(=O)CSc2nc(O)cc(=O)[nH]2)nc1-c1ccccc1,-18,-6%,-4,?,-16%,-6%
O=C(Cn1c(=O)oc2cc(S(=O)(=O)N3CCCCCC3)ccc21)Nc1ccc(F)cc1F,.,.,2,?,-11%,-11%
O=C1CC(c2ccco2)Sc2nc3ccccc3n21 (stereo not drawn),?,7%,-24,20µM*,-2%,50µM*
CC(C)(O)C(O)COc1c2ccoc2cc2oc(=O)ccc12 (stereo not drawn),-1,?,-1,?,22µM*,?
O=C(O)c1ccccc1Nc1cc(Cl)c2nonc2c1[N+](=O)[O-],-12,50µM*,?,10µM*,-17%,-2%
O=C(CSc1ccc(-c2nc3ccccc3[nH]2)cn1)Nc1ccc(S(=O)(=O)NC2CC2)cc1,0,?,1,?,18µM*,-9%
O=C1/C(=C/c2ccc(O)c(O)c2)SC(=S)N1Nc1ccccc1,-61*,7.9µM*,-11,14µM*,-12%,-42%
CC(=O)Nc1cc([N+](=O)[O-])cc(NC(C)=O)c1NC(C)=O,.,.,.,?,.,-19%
CCOC(=O)C[C@H]1c2cc(F)ccc2S(=O)(=O)N1Cc1cc(OC)c(OC)c(OC)c1,.,.,.,9%,.,-1%
C=C1C=C(C)n2ncc(C(=O)Nc3ccccc3C(=O)OC)c2N1,.,.,.,9%,.,-20%
CCNc1ncc2ncc(=O)n(Cc3ccc(F)cc3)c2n1,.,.,.,.,.,-6%[60.1 µM]
